In the library only some 2.9% were active in any assay of this set; here they are far more common.
CRFR2-BP ag: CRF-BP/CRF-R2 complex agonism; HEK293 CRF-R2/CRF-BP, calcium dye fluorescence (FLIPR); percent of saturating CRF peptide response; activation, % at 13.2 µM; 0.46% of 350,000 active; AID 588473;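 active means activation of at least 50%, plus an integration ratio under a set limit after plate pattern correction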;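 further: plate controls were neutral control wells without compound for no effect and CRF at EC100 for full effect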
ABCB6 inh 2: blocks the human ABCB6 transporter; Q9NP58; K562-ABCB6 porphyrin accumulation, flow cytometry, 1 h; active compounds read low; fluorescence ratio to DMSO, % at 10 µM; 0.19% of 360,000 active;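 active means fluorescence ratio to DMSO below 75%, the collection mean minus 3 SD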;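 further: signal is porphyrin accumulated inside mitochondria; 100% equals median channel fluorescence of DMSO control wells; lower ratio means ABCB6 inhibition with less porphyrin fluorescence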
Target sequence (Q9NP58 whole entry, looked up): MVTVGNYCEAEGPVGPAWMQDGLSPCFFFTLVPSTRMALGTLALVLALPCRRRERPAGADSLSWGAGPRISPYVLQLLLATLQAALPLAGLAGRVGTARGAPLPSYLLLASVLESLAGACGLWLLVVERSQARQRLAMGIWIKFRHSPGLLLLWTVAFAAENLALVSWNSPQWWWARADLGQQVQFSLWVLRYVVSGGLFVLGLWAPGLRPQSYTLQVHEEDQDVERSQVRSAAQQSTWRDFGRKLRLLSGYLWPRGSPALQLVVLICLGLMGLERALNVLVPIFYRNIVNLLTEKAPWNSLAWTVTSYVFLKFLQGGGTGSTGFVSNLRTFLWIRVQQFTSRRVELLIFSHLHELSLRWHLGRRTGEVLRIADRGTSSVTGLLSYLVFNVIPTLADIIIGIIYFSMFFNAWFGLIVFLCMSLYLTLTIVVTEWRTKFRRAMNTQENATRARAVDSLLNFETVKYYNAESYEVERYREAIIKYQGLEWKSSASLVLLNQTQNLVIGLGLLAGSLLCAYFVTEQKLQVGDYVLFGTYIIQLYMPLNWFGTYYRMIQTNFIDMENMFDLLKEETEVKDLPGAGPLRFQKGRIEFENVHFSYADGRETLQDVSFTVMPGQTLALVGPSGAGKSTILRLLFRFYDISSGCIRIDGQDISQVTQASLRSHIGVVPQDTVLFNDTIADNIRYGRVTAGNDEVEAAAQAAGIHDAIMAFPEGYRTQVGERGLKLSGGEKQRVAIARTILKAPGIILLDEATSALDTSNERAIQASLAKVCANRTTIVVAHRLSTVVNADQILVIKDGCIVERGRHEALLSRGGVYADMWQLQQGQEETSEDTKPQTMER
MEKK2 WT-MEK5: raises or lowers MEK5 binding to wildtype human MEKK2 PB1 domain. binding response (% of control), % at 10 µM. bead flow cytometry, Alexa488-MEK5 binding to MEKK2 WT; actives lie on both sides. Q9Y2U5. 1.1% of 290,000 active; in the data active means binding response below about 67% or above about 130%
MEKK3 PB1 HTS: modulators (inhibitors or enhancers) of MEK5 binding to human MEKK3 PB1 domain; Q99759; bead-based flow cytometry, Alexa488-MEK5 binding to MEKK3; actives lie on both sides; 0 = blocked by unlabeled MEK5, 100 = vehicle; binding response (% of control), % at 10 µM; 1.4% of 290,000 active;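 active means binding response more than 3 SD above or below the average of its plate-row segment, actives on both sides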;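 further: Alexa488 bead fluorescence after subtracting the streptavidin-only scavenger bead signal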
CRFR2-BP antag: blocks CRF-induced signaling of the CRF-BP/CRF-R2 complex. HEK293 CRF-R2/CRF-BP, CRF-induced calcium fluorescence. inhibition, % at 11.8 µM. 0.59% of 350,000 active;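 active means inhibition of the ligand-induced calcium signal above about 50% at the single tested concentration, limit read from the data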
MEKK2 mut-MEK5: signal of MEK5 binding to mutant human MEKK2 PB1 domain; AID 1530; bead flow cytometry, Alexa488-MEK5 binding to MEKK2 mutant; percent response, % at 10 µM; 0.35% of 290,000 active; in the data active means percent response above about 24%, passing the limit was not always enough
ABCB6 blocker 1: human ABCB6 transporter inhibition; AID 602430; K562-ABCB6 porphyrin accumulation, flow cytometry, 1 h; active compounds read low; ratio response (% of DMSO), % at 10 µM; 700 tested, under 10 active; shares compounds with ABCB6 inh 2;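 active means repeat-averaged ratio response below 75% of DMSO, the collection mean minus 3 SD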;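 further: median porphyrin fluorescence at 575 nm with 488 nm excitation from mitochondria; lower ratio means less porphyrin signal so ABCB6 inhibition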
K562 vector FC: activity in empty-vector K562 counter-screen for ABCB6 inhibitors; shares compounds with ABCB6 inh 2; K562 empty-vector cells, flow cytometry fluorescence, 1 h; percent response (fluorescence), % at 100 µM; 25 tested, under 10 active;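 active means compounds whose half-maximal effective concentration is below 100 µM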
Active calls of the source: *; nt = not tested or not shown.

SMILES | CRFR2-BP ag | ABCB6 inh 2 | MEKK2 WT-MEK5 | MEKK3 PB1 HTS | CRFR2-BP antag | MEKK2 mut-MEK5 | ABCB6 blocker 1 | others
COc1ccccc1N(C)S(=O)(=O)c1ccc(C(=O)N2CCCC(C(F)(F)F)C2)cc1 (stereo not given) | 4 | 74* | nt | nt | -14 | nt | 102
O=C1CNC(c2ccccc2)C(c2ccccc2)N1 (stereo not given) | -1 | 97 | nt | nt | 16 | nt | nt
CC(C)c1ccc(CC(=O)N2CCC2(C)C(=O)NS(=O)(=O)c2cccc(OC(F)F)c2)cc1 (stereo not given) | nt | 95 | nt | nt | nt | nt | 97
C/C=C\C=C/C(=O)Nc1cccc(C2=NOC3(C2)C[C@@H](C(N)=O)N(C(=O)COc2ccc(Cl)cc2)C3)c1 (stereo not given in full) | 1 | 98 | 97 | 95 | 0 | 2 | nt
Cc1ccsc1CNC(=O)C1(C)CCN1C(C)C (stereo not given) | nt | 71* | nt | nt | nt | nt | 100
O=C(Nc1ccc(F)c(Cl)c1)C1Cc2c(-c3cccc(F)c3)ccnc2O1 (stereo not given) | nt | 72* | nt | nt | nt | nt | 101
CCCCN1C(=O)C(CC(=O)NCc2ccco2)CC(C(=O)N(C(C)C)C(C)C)=C1C (stereo not given) | nt | 102 | nt | nt | nt | nt | nt
O=C(CCc1nc(-c2ccccc2Cl)no1)NC1CCCCC1 | 0 | 73* | 95 | 96 | -1 | -6 | 99
Cc1ccc2nc(-c3cccc(Br)c3)cc(C(=O)NC3=NCCS3)c2c1 | 4 | 87 | 110 | 104 | -10 | 3 | nt
CCOC(=O)N1CCN(CC(=O)Nc2sccc2C#N)CC1 | 2 | 98 | 96 | 102 | -11 | -2 | nt
COCCNC(=O)CCc1nnc2ccc(N3CCC(C)CC3)nn12 | -1 | 96 | 101 | 104 | 5 | 3 | 101
CCc1ccc(NC(=O)c2nc(S(=O)(=O)Cc3ccccc3)ncc2Cl)cc1 | nt | 66* | 92 | 98 | nt | -1 | nt | K562 vector FC=259
CC(=O)Nc1ccc(-c2ccnc3c2CC(C)(C(=O)Nc2cccc(Oc4ccccc4)c2)O3)cc1 (stereo not given) | nt | 95 | nt | nt | nt | nt | 101
CCOC(=O)C1CCN(S(=O)(=O)c2ccc(OCC(=O)OC)cc2)CC1 | -1 | 99 | 101 | 100 | 17 | 0 | 100
Cc1cc(C)cc(OCc2ccc(C(=O)N3N=C(C(F)F)CC3(O)C(F)F)o2)c1 (stereo not given) | 0 | 97 | nt | nt | 26 | nt | 101
COc1ccc(NC(=O)C2(C)Cc3c(-c4ccc(C(N)=O)cc4)ccnc3O2)cn1 (stereo not given) | nt | 97 | nt | nt | nt | nt | 99
COc1ccc(CN2CCN(Cc3ccc4ccccc4c3)CC2)cc1OC | -1 | 89 | 117 | 107 | -9 | 14 | nt
O=C(CSc1nc2c(c(=O)n1-c1ccc(Cl)cc1)SCC2)NCc1ccco1 | -1 | 91 | nt | nt | -7 | nt | nt
CCOC(=O)c1ccc(NC(=O)c2nc(S(=O)(=O)Cc3ccccc3)ncc2Cl)cc1 | 0 | 46* | 104 | 104 | 30 | 2 | nt | K562 vector FC=231
CCCCCN(C(=O)CCC(=O)OC(C)C(=O)Nc1ccccc1C)c1c(N)n(CCCC)c(=O)[nH]c1=O (stereo not given) | 9 | 98 | nt | nt | -22 | nt | 103
CCOC(=O)c1ccc(NC(=O)CSc2nnc(CNC(=O)c3ccco3)o2)cc1 | 2 | 14* | 100 | 100 | 3 | 3 | 98
COc1ccccc1C1CCN(Cc2c(C)[nH]c3ccccc23)CC1 | 0 | 26* | 106 | 97 | -8 | 9 | 102
ON=C1c2ccccc2-c2ccc(O)cc21 | -7 | 101 | nt | nt | 14 | nt | nt
CN(C)c1ccc(Cl)c(NC(N)=S)c1 | 0 | 100 | nt | nt | 35 | nt | nt
O=c1[nH]c(Cc2cccc(C(F)(F)F)c2)nc2ccccc12 | 0 | 92 | 90 | 84 | -2 | -5 | nt
SMILES | CRFR2-BP ag | ABCB6 inh 2 | MEKK2 WT-MEK5 | MEKK3 PB1 HTS | CRFR2-BP antag | MEKK2 mut-MEK5 | ABCB6 blocker 1 | others
CCCC(C(=O)NC1CCCC1)N(Cc1ccccc1)C(=O)c1snc(C(N)=O)c1N (stereo not given) | -2 | 67* | 99 | 105 | 17 | 8 | 103
CCOc1ccccc1NC(=O)c1nc(S(=O)(=O)Cc2ccccc2)ncc1Cl | -1 | 44* | 106 | 109 | 38 | 5 | nt | K562 vector FC=276
O=C(Nc1ccc(F)cc1)Nc1ccc(Cl)cn1 | 0 | 98 | 106 | 105 | -20 | 5 | nt
COCCNCC(O)CON=C1c2ccccc2-c2ccccc21 (stereo not given) | 0 | 97 | 120 | 106 | 7 | 11 | nt
CCN(CC)c1ccc(/C=C2\SC(N)=NC2=O)cc1 | 27 | 140 | 107 | 108 | -32 | 6 | nt
O=C(NC1CCCC1)c1ccc(COCC(F)(F)C(F)F)o1 | -1 | 73* | 99 | 99 | 12 | -7 | 99
Nc1ncnc2c1ncn2C1C=C(CO)C(O)C1O (stereo not given) | 1 | 102 | nt | nt | -11 | nt | nt
Cc1cc(C)cc(CC(=O)N2CCC2(C)C(=O)NS(=O)(=O)c2cccc(F)c2)c1 (stereo not given) | nt | 100 | nt | nt | nt | nt | 103
CC(O)c1cccc(NC2=CC(=O)CC(C)(C)C2)c1 (stereo not given) | 1 | 64* | 101 | 103 | -2 | 1 | 100
COC(=O)NNC(=O)c1ccc(Cl)cc1Cl | -1 | 97 | 98 | 96 | 8 | -3 | nt
Cc1ccc(NC(=O)c2nc(S(=O)(=O)Cc3ccccc3C)ncc2Cl)cc1C | -1 | 48* | 95 | 101 | 23 | 0 | nt | K562 vector FC=254
CCCCN(C(=O)CCC(=O)OCC(=O)NCc1ccccc1)c1c(N)n(CCC)c(=O)[nH]c1=O | 1 | 101 | nt | nt | 3 | nt | 102
CCOC(=O)c1[nH]c(C)c(C(=O)OCC(=O)N2CCc3ccccc32)c1C | -1 | 90 | 107 | 110 | -28 | 4 | nt
CCCS(=O)(=O)c1ncc(Cl)c(C(=O)Nc2ccc(S(=O)(=O)Nc3ncccn3)cc2)n1 | 0 | 103 | 102 | 105 | 9 | 8 | 104
COc1ccc(C(=O)OCC(=O)Nc2cc(C)c(C)cc2[N+](=O)[O-])cc1 | 1 | 57* | 107 | 109 | 3 | 4 | 102
CCCn1c(SCC(=O)Nc2cc(S(=O)(=O)N3CCCCC3)ccc2C)n[nH]c1=O | 0 | 88 | nt | nt | 0 | nt | nt
CC(C)c1nnc(NC(=O)c2nc(S(=O)(=O)Cc3ccccc3)ncc2Cl)s1 | 2 | 81 | 101 | 102 | 20 | 3 | nt | K562 vector FC=199
